Results on 40 compounds are retold here after the supplement of paper PMC9950053.

Each structure is given as a SMILES string. Counter-ions that a name gives are not always drawn.

The test concerns Danio rerio larvae (5 dpf). Kind of test: excitability (activity period 17 minus period 16, 1-s interval sound) minus DMSO control (percentage points); higher = more acoustic excitability than DMSO larvae. The settings on record: 10 µM; exposure time: 3 h pre-incubation + 3 h imaging. The protocol:
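Wild-type 5 dpf zebrafish larvae (n=48 per drug, 96-well plates, 28.5 °C) were exposed to Tocris FDA-approved library compounds at 10 µM (0.1% DMSO) for 3 h before and 3 h during imaging. Images were taken every 6 s during visual (moving coloured lines) and acoustic stimuli, and larvae were tracked with the DeepLabCut-based Z-LaP Tracker. Each behavioural measure is the treated-group mean minus the DMSO vehicle control mean (n=844), in percentage points. This mapping covers compounds with 4-character plate codes.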
`CO[C@H]1/C=C/O[C@@]2(C)Oc3c(C)c(O)c4c(O)c(c5c(nc6cc(C)ccn65)c4c3C2=O)NC(=O)/C(C)=C\C=C\[C@H](C)[C@H](O)[C@@H](C)[C@@H](O)[C@@H](C)[C@H](OC(C)=O)[C@@H]1C` [Rifaximin]: the excitability amounted to 5.77.

On to `COc1cc2nc(N3CCN(C(=O)C4COc5ccccc5O4)CC3)nc(N)c2cc1OC` (stereo not given) [Doxazosin mesylate], for which the excitability is 21.8.

Take `CCCCCCCCc1ccc(CCC(N)(CO)CO)cc1`: the excitability is 14.6.

As to `COc1ccc(Cl)cc1C(=O)NCCc1ccc(S(=O)(=O)NC(=O)NC2CCCCC2)cc1` [Glibenclamide], the excitability was 2.33.

For the compound `Clc1ccc(COC(Cn2ccnc2)c2ccc(Cl)cc2Cl)c(Cl)c1` (stereo not given) [Miconazole nitrate], the excitability is -1.24.

Take `COc1cc(Nc2c(C#N)cnc3cc(OCCCN4CCN(C)CC4)c(OC)cc23)c(Cl)cc1Cl` [Bosutinib]: the excitability was found to be 7.41.

`C=CC(=O)N1CCC[C@@H](n2nc(-c3ccc(Oc4ccccc4)cc3)c3c(N)ncnc32)C1` [Ibrutinib]: the excitability was -1.71.

For `Cc1cccc(CN2CCN(C(c3ccccc3)c3ccc(Cl)cc3)CC2)c1` (stereo not given) [Meclizine dihydrochloride], the excitability turned out to be 8.17.

As for `CCCCNc1cc(C(=O)O)cc(S(N)(=O)=O)c1Oc1ccccc1` [Bumetanide], the excitability stood at 7.06.

For `CCOc1nc2cccc(C(=O)O)c2n1Cc1ccc(-c2ccccc2-c2noc(=O)[nH]2)cc1` [Azilsartan], the excitability is 4.01.

Take `CN1CCC[C@@H]1Cc1c[nH]c2ccc(CCS(=O)(=O)c3ccccc3)cc12` [Eletriptan hydrobromide]: the excitability came to 6.84.

Consider `C=C1[C@H](CO)[C@@H](O)C[C@@H]1n1cnc2c(=O)[nH]c(N)nc21` [Entecavir], for which the excitability is -0.589.

Regarding `COc1c(C)c2c(c(O)c1C/C=C(\C)CCC(=O)OCCN1CCOCC1)C(=O)OC2` [Mycophenolate mofetil], the excitability was 4.14.

For `COc1ccc(C[C@@H](C)NC[C@H](O)c2ccc(O)c(NC=O)c2)cc1` [Arformoterol tartrate], the excitability worked out at 4.62.

For `CC(C)[C@H]1CC[C@H](C(=O)N[C@H](Cc2ccccc2)C(=O)O)CC1` [Nateglinide], the excitability is 2.5.

For the compound `C[C@@H](O[C@H]1OCCN(Cc2n[nH]c(=O)[nH]2)[C@H]1c1ccc(F)cc1)c1cc(C(F)(F)F)cc(C(F)(F)F)c1` [Aprepitant], the excitability is 8.09.

Consider `CN(C)CCC[C@@]1(c2ccc(F)cc2)OCc2cc(C#N)ccc21` [Escitalopram oxalate], for which the excitability came to 14.5.

As for `CN1CCC[C@@H]1CCO[C@](C)(c1ccccc1)c1ccc(Cl)cc1` [Clemastine fumarate], the excitability stood at 12.9.

For the compound `CC(=O)NC[C@H]1CN(c2ccc(N3CCOCC3)c(F)c2)C(=O)O1` [Linezolid], the excitability worked out at 6.87.

As to `OC(CNCC(O)C1CCc2cc(F)ccc2O1)C1CCc2cc(F)ccc2O1` (stereo not given) [Nebivolol hydrochloride], the excitability worked out at 12.7.

For the compound `Cc1ccc(-c2cc(C(F)(F)F)nn2-c2ccc(S(N)(=O)=O)cc2)cc1` [Celecoxib], the excitability stood at 4.91.

For `CCN(Cc1ccncc1)C(=O)C(CO)c1ccccc1` (stereo not given) [Tropicamide], the excitability was -2.02.

Turning to `CCOc1ccccc1OCCN[C@H](C)Cc1ccc(OC)c(S(N)(=O)=O)c1` [Tamsulosin hydrochloride], the excitability was 16.7.

Turning to `CC1=Nc2ccc(Cl)cc2S(=O)(=O)N1` [Diazoxide], the excitability worked out at 3.88.

As for `Cc1c(-c2ccc(O)cc2)n(Cc2ccc(OCCN3CCCCCC3)cc2)c2ccc(O)cc12` [Bazedoxifene acetate], the excitability came to 15.4.

For `NC(=O)N1c2ccccc2C=Cc2ccccc21` [Carbamazepine], the excitability came to 1.07.

On to `COc1ccc([C@@H]2Sc3ccccc3N(CCN(C)C)C(=O)[C@@H]2OC(C)=O)cc1` [Diltiazem hydrochloride], for which the excitability is 1.06.

As for `CC(CCc1ccc(O)cc1)NCCc1ccc(O)c(O)c1` (stereo not given) [Dobutamine hydrochloride], the excitability is 9.03.

Take `Cc1nnc(C(C)C)n1C1C[C@H]2CC[C@@H](C1)N2CC[C@H](NC(=O)C1CCC(F)(F)CC1)c1ccccc1` (stereo in doubt) [Maraviroc]: the excitability was determined as 6.13.

As to `CC(C)c1ccc2oc3nc(N)c(C(=O)O)cc3c(=O)c2c1` [Amlexanox], the excitability stood at 5.26.

`Cc1ccc(N(CC2=NCCN2)c2cccc(O)c2)cc1` [Phentolamine Mesylate]: the excitability amounted to 15.6.

As for `Cc1cc(C2CCCCC2)n(O)c(=O)c1` [Ciclopirox], the excitability came to 5.61.

For the compound `COc1c(C)c2c(c(O)c1C/C=C(\C)CCC(=O)O)C(=O)OC2` [Mycophenolic acid], the excitability came out at 1.48.

Turning to `CC[C@H](C)C(=O)O[C@H]1C[C@@H](C)C=C2C=C[C@H](C)[C@H](CC[C@@H]3C[C@@H](O)CC(=O)O3)[C@H]21` [Lovastatin], the excitability is 15.

As for `CN(C)CCc1c[nH]c2ccc(Cn3cncn3)cc12` [Rizatriptan benzoate], the excitability is -0.877.

Regarding `N#Cc1ccc(C(c2ccc(C#N)cc2)n2cncn2)cc1` [Letrozole], the excitability stood at 0.318.

Take `CCOC(=O)N1CCC(=C2c3ccc(Cl)cc3CCc3cccnc32)CC1` [Loratidine]: the excitability was -3.25.

`CNC(=O)c1ccccc1Sc1ccc2c(/C=C/c3ccccn3)n[nH]c2c1` [Axitinib]: the excitability is 1.48.

Consider `C[C@H](Cc1cc2c(c(C(N)=O)c1)N(CCCO)CC2)NCCOc1ccccc1OCC(F)(F)F` [Silodosin], for which the excitability came to 22.6.

As for `CCCN(CCC)S(=O)(=O)c1ccc(C(=O)O)cc1` [Probenecid], the excitability is 5.41.
